# According to PubChem BioAssay (Tox21):
# Unmarked numbers belong to inactive results. Where a call stands in place of a potency, no number is given. Active and inactive are the calls of the source. Calls come from the whole dose curve.
# Biological target: Gonadotropin-releasing hormone receptor (Homo sapiens) (UniProt P30968)
# Experiment: Human gonadotropin-releasing hormone receptor (GnRHR) small molecule agonists, calcium flux assay in GnRHR-HEK293 cells (AID 1920063); note: nearly all actives have a fitted effect of over 35% in size
# Settings: calcium flux fluorescence, agonist mode; series mostly up to 57.6 µM
# Description: National Center for Advancing Translational Sciences [NCATS]
# Division of Preclinical Innovation [DPI]
# U.S. Environmental Protection Agency [EPA]
# National Institutes of Environmental Health Sciences [NIEHS]
# National Toxicology Program [NTP]
# U.S. Food and Drug Administration [FDA]
# Gonadotropin-releasing hormone receptor (GnRHR) is a G-protein-coupled receptor (GPCR) and acts (through phospholipase C) to increase intracellular inositol trisphosphate and then release intracellular calcium stores. Cell-based GnRHR-Hek293 calcium influx assay is using HEK293 cells that have been genetically engineered to express the human GnRHR, which activity can be measured by calcium signaling. A compound/drug can activate (agonist) GnRHR that can be monitored by levels of intracellular calcium.
# GnRHR-HEK293 cells developed by Codex Corp contain human GnRHR reporter gene, which was stably integrated into HEK 293 cells. The compound activation can be detected by fluorescence intensity via calcium flux assay. This cell line has been used to screen the Tox21 10K compound library to identify GnRHR agonists.
# GnRHR-Hek293 cells were dispensed at 1500cells/4uL/well in 1536-well black wall/clear bottom plates using a multidrop dispenser. After the assay plates were incubated at a 37 C/5% CO2 incubator for 18 hours, 4 uL of Calcium Dye Solution was added to each well. The plates were incubated at 37 C for 1 hour. For agonist mode, 23 nL of compounds dissolved in DMSO, positive controls or DMSO only was transferred to the assay plate by a pin tool station. The fluorescence intensity in the plates was measured using FDSS 7000EX kinetic plate reader with a filter set of Ex/Em=480/540 for 3 min at 1 sec intervals. Each test compound was measured at 15 concentrations and in triplicates.
# Potency is the fitted concentration of half-maximal effect.
# Gonadotropin-releasing hormone receptor (Homo sapiens), sequence (P30968 whole entry, looked up): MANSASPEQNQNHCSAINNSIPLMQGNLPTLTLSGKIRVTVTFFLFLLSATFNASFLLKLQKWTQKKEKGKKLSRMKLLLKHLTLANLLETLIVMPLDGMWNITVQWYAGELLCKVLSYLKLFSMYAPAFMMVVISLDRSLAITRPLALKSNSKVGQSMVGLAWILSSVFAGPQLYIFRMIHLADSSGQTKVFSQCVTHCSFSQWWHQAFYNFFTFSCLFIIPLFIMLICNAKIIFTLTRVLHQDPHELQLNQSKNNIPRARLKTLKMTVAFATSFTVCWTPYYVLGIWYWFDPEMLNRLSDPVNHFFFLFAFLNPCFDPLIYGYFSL
SMILES,Potency,activity change
CC(C)NCC(O)COc1ccc(CC(N)=O)cc1 (stereo not given),inactive,–
CC(C)C1=CC2=CC[C@@H]3[C@](C)(CCC[C@@]3(C)C(=O)O)[C@H]2CC1,inactive,–
COC(=O)CCS,inactive,–
COc1cccc(N)c1,inactive,–
Cc1ccc2c(c1)CCCN2,inactive,–
CC(C)c1ccc2c(c1)CC[C@H]1[C@](C)(CN)CCC[C@]21C,11 µM (active),–
NNc1nc(-c2ccc(N)cc2)cs1,inactive,–
Nc1ccc(N=Nc2ccccc2)c(N)c1,inactive,–
Nc1ccn([C@@H]2O[C@H](CO)[C@@H](O)C2O)c(=O)n1 (stereo not given in full),inactive,–
CCCCNC(=S)NCCCC,inactive,–
CCCC(CCC)(C(=O)OCC)C(=O)OCC,inactive,–
COc1ccc(CCN(C)CCCN2CCc3cc(OC)c(OC)cc3CC2=O)cc1OC,inactive,–
COc1ccc2cc([C@H](C)C(=O)O)ccc2c1,inactive,–
NC(Cc1ccc(F)cc1)C(=O)O (stereo not given),–,"-0.388% [at 5.22 µM, active compounds read high]"
CC(C)COC(=O)c1ccc(O)cc1,inactive,–
c1ccc2c(c1)CCCC2C1=NCCN1 (stereo not given),inactive,–
S=C([S-])NCCNC(=S)[S-].[Mn+2],inactive,–
c1cc(N(CC2CO2)CC2CO2)ccc1OCC1CO1 (stereo not given),inactive,–
CCCCCCCCCCCCC1CO1 (stereo not given),inactive,–
CC(COc1ccc(C(C)(C)C)cc1)OS(=O)OCCCl (stereo not given),inactive,–

SMILES,Potency,activity change
O=S(=O)(O)c1ccc(Nc2nc(Nc3ccc(/C=C/c4ccc(Nc5nc(Nc6ccc(S(=O)(=O)O)cc6)nc(N(CCO)CCO)n5)cc4S(=O)(=O)O)c(S(=O)(=O)O)c3)nc(N(CCO)CCO)n2)cc1,inactive,–
c1ccc2sc(SN3CCOCC3)nc2c1,inactive,–
CN(C)CC[C@@H](c1ccc(Br)cc1)c1ccccn1,inactive,–
O=C(O)c1cc(Br)c(O)c(Br)c1,inactive,–
COc1cc(C(C)C)c2c(c1)S(=O)(=O)N(COc1cc(=O)n3cccc(OCCN4CCCCC4)c3n1)C2=O,–,"-0.424% [at 11.8 µM, active compounds read high]"
C[C@H](CCC(=O)O)[C@H]1CC[C@H]2[C@@H]3C(=O)C[C@@H]4CC(=O)CC[C@]4(C)[C@H]3CC(=O)[C@]12C,inactive,–
NCCCCCCNCCCCCCN,inactive,–
O=C(O)c1c(Cl)ccc(Cl)c1Cl,inactive,–
CC(=O)OCC(CCn1cnc2cnc(N)nc21)COC(C)=O,inactive,–
C=C(C)C1CCC(C)(O)CC1 (stereo not given),inactive,–
c1ccc2c(c1)ccc1c3ccccc3ccc21,inactive,–
CC(=O)OCC(=O)[C@H]1CC[C@H]2[C@@H]3CCC4=CC(=O)CC[C@]4(C)[C@H]3CC[C@]12C,inactive,–
Cc1cccc(O)c1N,inactive,–
CCCCCCCCCCCCN(CCCCCCCCCCCC)CCCCCCCCCCCC,inactive,–
O=c1c2ccccc2oc2ccccc12,inactive,–
CC(C)c1cccc(C(C)C)c1NC(=O)NS(=O)(=O)c1cc(C(C)(C)O)co1,inactive,–
COCc1nnc(-c2ccc[n+]([O-])c2)n1-c1c(Cl)c(Cl)cc2[nH]c(=O)c(=O)[nH]c12,inactive,–
COc1nc(N)nc2c1ncn2[C@@H]1O[C@H](CO)[C@@H](O)[C@@H]1O,inactive,–
CCCC(=O)O[C@]1(C(=O)CO)CC[C@H]2[C@@H]3CCC4=CC(=O)CC[C@]4(C)[C@H]3[C@@H](O)C[C@@]21C,inactive,–
COc1ccc2c(c1)c(CC(=O)OC/C=C(\C)CC/C=C(\C)CCC=C(C)C)c(C)n2C(=O)c1ccc(Cl)cc1,inactive,–
